Sampled rows, rich in hits. Any-hit rate of the full collection: about 3.2%.
Mtb FBA inh = inhibitors of M. tuberculosis fructose-bisphosphate aldolase; purified M. tuberculosis FBA, fluorescence read-out; inhibition, % at 1 µM; hit rate 2.3% among 360,000; AID 588726; in the data active means inhibition above about 27%
Target sequence (P9WQA3 whole entry, looked up): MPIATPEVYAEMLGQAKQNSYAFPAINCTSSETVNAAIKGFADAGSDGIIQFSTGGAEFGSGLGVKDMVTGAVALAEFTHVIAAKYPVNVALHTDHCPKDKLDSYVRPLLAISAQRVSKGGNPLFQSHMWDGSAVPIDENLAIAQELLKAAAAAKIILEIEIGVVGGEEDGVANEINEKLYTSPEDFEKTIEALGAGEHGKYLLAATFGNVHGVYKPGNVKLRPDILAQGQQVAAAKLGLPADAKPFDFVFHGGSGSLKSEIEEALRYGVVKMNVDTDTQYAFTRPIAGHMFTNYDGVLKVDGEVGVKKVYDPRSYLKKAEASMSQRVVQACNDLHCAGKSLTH
GDH-TPI inh = counter-screen for M. tuberculosis FBA inhibitors: GDH-TPI coupled enzymes; hit rate 1.2% among 360,000; inhibition, % at 4.8 µM; GDH-TPI coupled enzyme counterscreen, NADH absorbance; in the data active means inhibition above about 30%
PrPC surface inh = inhibitors of human cell surface prion protein PrPC. P04156. TR-FRET read-out. inhibition, % at 13.8 µM. hit rate 0.43% among 370,000. AID 720596; in the data active means inhibition above about 24%
TcdB GH inh = TcdB glycohydrolase inhibition; P18177; TcdB glycohydrolase enzymatic assay, plate reader; inhibition, % at 9.99 µM; hit rate 0.24% among 350,000; AID 652162; in the data active means inhibition above about 10%
Y pestis TopoI = Y. pestis Topo-I inhibition via cleavage products; hit rate 0.064% among 360,000; Y. pestis Topo-I cleavage product accumulation, plate reader; activity, % at 10 µM; in the data active means activity above about 50%, passing the limit was not always enough
Hits are given with their value; – = inactive; · = no result given; + = active, no number.

SMILES	Mtb FBA inh	GDH-TPI inh	PrPC surface inh	TcdB GH inh	Y pestis TopoI
CCOC(=O)c1cc(-c2cccs2)nc2c1c(C)nn2-c1ccccn1	–	37	–	–	–
CC1(C)CC(=O)C=C(/C=C/c2ccccc2)C1	–	48.7	–	–	–
CNc1cncc(-c2cccc(C(=O)NC3CC3)c2)n1	+	–	–	–	–
CCOc1cccc2cc(C(=O)NCc3ccc(Cl)cc3)c(=N)oc12	–	–	–	–	–
O=C(c1cc(-c2ccccc2Cl)nc2ccccc12)N1CCOCC1	–	–	–	–	–
Cc1cccn2c(=O)c3cc(C#N)c(=O)n(-c4c(C)n(C)n(-c5ccccc5)c4=O)c3nc12	–	–	–	·	–
O=C(C[C@@H]1CC[C@H]2[C@@H](COC[C@H](O)CN2Cc2ccccc2)O1)NCCc1ccccc1	·	·	·	–	·
COc1ccc(N(C)C(=O)c2cc3c(s2)-c2ccccc2OC3)c(OC)c1	–	–	–	–	–
COc1ccc(S(=O)(=O)Nc2ccc3c(c2)CC(=O)N([C@H](C)CO)C[C@@H](C)[C@@H](CN(C)C)O3)cc1	·	·	·	–	·
COc1ccccc1N1C(=O)NC(=O)/C(=C/c2ccc([N+](=O)[O-])s2)C1=O	·	·	–	–	·
COc1ccc(C(=O)N/N=C/c2ccc(OC)c(COc3ccccc3)c2)cc1	–	37	–	–	–
Nc1ccc(C(=O)N/N=C2\CCCc3c2[nH]c2ccccc32)cc1	–	62.2	–	·	–
O=C(c1cccnc1)N1C[C@@H]2[C@H](c3ccccc31)[C@@H](CO)N2C(=O)C1CCOCC1	·	·	·	–	·
CCCCC(NC(=O)Cc1c(C)c2cc3c4c(oc3c(C)c2oc1=O)CCCC4)C(=O)O (stereo unspecified)	–	–	–	–	–
C[C@@H]1CCCCO[C@H](CN(C)S(=O)(=O)c2ccccc2)[C@@H](C)CN([C@@H](C)CO)C(=O)c2cc(NS(=O)(=O)c3ccc(F)cc3)ccc2O1	·	·	·	–	·
CCCn1nc2cc(C(=O)N(CC)c3ccc(OC)cc3)ccc2c1OCC	40	–	–	–	–
O=C(C[C@@H]1CC[C@@H]2[C@H](COC[C@H](O)CN2Cc2cccc(Cl)c2)O1)NCc1cccc(F)c1	·	·	·	–	·
Cc1noc(C)c1S(=O)(=O)N(C)C[C@@H]1Oc2ccc(NC(=O)Cc3cn(C)c4ccccc34)cc2CC(=O)N([C@H](C)CO)C[C@H]1C	·	·	·	–	·
O=C(Nc1nc2ccccc2[nH]1)c1ccc(S(=O)(=O)N2CCOCC2)cc1	–	39	–	–	–
CNC[C@@H]1Oc2ccc(NC(=O)Cn3cnnn3)cc2C(=O)N([C@@H](C)CO)C[C@H]1C	·	·	·	–	·
Cc1noc(C)c1NC(=O)N(C)C[C@H]1Oc2c(cccc2N(C)C)C(=O)N([C@@H](C)CO)C[C@@H]1C	·	·	·	–	·
C1=C(c2ccccc2)Nc2nnnn2C1	86.7	–	–	·	–
CCc1c(C)c(C#N)c2nc3ccccc3n2c1NCCN(C)C	–	–	–	·	–
Cc1cc(/C=N/NC(=O)c2ccc(O)cc2)c(C)n1CC(C)C	–	46.8	–	–	–
COC(=O)c1ccc(NC2=CC(=O)CC(C)(C)C2)cc1	–	44	–	·	–
SMILES	Mtb FBA inh	GDH-TPI inh	PrPC surface inh	TcdB GH inh	Y pestis TopoI
CCCNC(=O)N(C)C[C@H]1Oc2cc(-c3cccnc3)ccc2S(=O)(=O)N([C@H](C)CO)C[C@@H]1C	·	·	·	–	·
COc1cc(/C=N/NC(=O)c2ccccc2NS(=O)(=O)c2cccs2)ccc1O	–	35.8	–	–	–
O=C(N/N=C/c1ccc(O)cc1O)C(=O)N/N=C/c1ccc(O)cc1O	–	41	–	–	–
Cc1cc(=O)oc2cc(NC(=O)C3CCCC3)ccc12	155.4	–	–	–	–
Cc1noc(C)c1NC(=O)N(C)C[C@H]1OCCCC[C@@H](C)Oc2ccc(NC(=O)CCC(F)(F)F)cc2C(=O)N([C@@H](C)CO)C[C@H]1C	·	·	·	–	·
CN1/C(=C/C(=O)C2CCC2)Sc2ccccc21	–	68	–	–	–
CN(C)c1ccc(C(=O)Nc2cccc(S(=O)(=O)NC3=NCCCCC3)c2)cc1	–	30.8	–	–	–
COc1ccc(/C=C/C(=O)NC(=S)NNC(=O)c2cccnc2)cc1OC	–	38.4	–	·	–
Cc1c(O)ccc(C(=O)COc2ccc(F)cc2)c1O	–	31.6	–	·	–
C[C@H](CO)N1C[C@H](C)[C@H](CN(C)Cc2ccncc2)Oc2ccc(NC(=O)c3ccncc3)cc2C1=O	·	·	·	–	·
COc1ccc(-c2cc(C(F)F)n3ncc(C(=O)N4CCCCC4)c3n2)cc1	–	42	–	·	–
